ST2 IL33 inh = blocks human ST2 binding to IL-33; actives 2.3% (n = 78,000); Q01638; AlphaLISA ST2-Fc/biotin-IL-33 interaction, 1 h; inhibition, % for hits at 17 µM; in the data active means inhibition above about 30%
Target sequence (Q01638 whole entry, looked up): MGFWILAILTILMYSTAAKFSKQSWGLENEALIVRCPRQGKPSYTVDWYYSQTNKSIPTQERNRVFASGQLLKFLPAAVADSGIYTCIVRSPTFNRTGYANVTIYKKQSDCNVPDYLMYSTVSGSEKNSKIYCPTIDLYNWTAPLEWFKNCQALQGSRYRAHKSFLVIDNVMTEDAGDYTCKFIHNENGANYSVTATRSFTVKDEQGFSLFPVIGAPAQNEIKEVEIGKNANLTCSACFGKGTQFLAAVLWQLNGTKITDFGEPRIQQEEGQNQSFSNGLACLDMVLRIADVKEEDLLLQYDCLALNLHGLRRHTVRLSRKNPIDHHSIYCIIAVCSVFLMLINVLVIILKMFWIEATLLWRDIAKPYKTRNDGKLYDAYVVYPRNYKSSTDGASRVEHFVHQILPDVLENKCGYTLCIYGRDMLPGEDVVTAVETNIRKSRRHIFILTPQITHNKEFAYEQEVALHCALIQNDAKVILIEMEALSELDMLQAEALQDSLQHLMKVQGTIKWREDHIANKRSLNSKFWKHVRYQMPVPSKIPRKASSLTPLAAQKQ
Starred values were filed as active, the others as inactive; i = inactive. The full list was thinned out, with hits kept by preference.

SMILES	ST2 IL33 inh
COCCN1C(=O)C(=O)C(=C(O)c2ccc(Cl)cc2)C1c1ccc(OCC(N)=O)cc1 (stereo not given)	i
N#CC1=C(N)Oc2cc(N)ccc2C1c1ccc(Cl)c(Cl)c1 (stereo not given)	i
O=C(CN1C(=O)/C(=C\c2ccc(C(F)(F)F)cc2)Sc2ccccc21)NCCN1CCCC1	39%*
Cc1ccsc1[C@@H]1CCN(C(=O)c2coc3c2C(=O)CCC3)C[C@H]1O	32%*
O=S(=O)(c1ccc(Cl)cc1)c1nc(/C=C/c2ccccc2)oc1N1CCOCC1	31%*
CCOc1ccc(/C=c2\sc3n(c2=O)CN(c2ccc4c(c2)OCO4)CN=3)cc1	31%*
O=C(Nc1ccccc1F)c1ccc(Cl)cc1	i
Cc1ccc(N2C(=O)C3Sc4[nH]c(=O)sc4C(c4ccccc4)C3C2=O)cc1 (stereo not given)	34%*
CCCCN(CC)C(=O)C1c2ccccc2C(=O)N2CCc3cc(OCC)c(OCC)cc3C12 (stereo not given)	i
Cc1cccc(/C=C2\CS/C(=C\c3cccc(C)c3)C2=O)c1	55%*
Cc1ccc(Nc2cc(C)nc(Nc3ccc(NC(=O)CC(C)(C)C)cc3)n2)cc1	i
COC(=O)c1sc2ccccc2c1NC(=O)c1ccccc1F	i
NC(=O)[C@H](Cc1ccccc1)N1CC[C@H]2CN(C(=O)C3CCCCC3)CC[C@H]2CC1=O	i
N#C/C(=C\c1ccc(-c2cc([N+](=O)[O-])ccc2Cl)o1)c1[nH]nc(N)c1C#N	45%*
CCSCCOC(=O)C1=C(C)NC2=C(C(=O)C(C(=O)OC)C(C)C2)C1c1ccc(CC)cc1 (stereo not given)	i
Oc1oc(-c2ccc(Br)cc2)nc1C=Nc1ccc(Cl)cn1	42%*
O=c1oc(/C=C/c2ccco2)nc2sc3c(c12)CCCCC3	36%*
CCN(CC)CCCNC(=O)CN1C(=O)/C(=C\c2ccc(Cl)cc2)Sc2ccccc21	i
CCCOC(=O)CSC1=C(C#N)C(c2ccc(Cl)cc2)CC(=O)N1 (stereo not given)	i
CC(C)c1cc(C2CCN(Cc3coc4ccccc4c3=O)CC2)[nH]n1	i
N#Cc1ccccc1Cn1cc(C=C2C(=O)NC(=O)NC2=O)c2ccccc21	i
Oc1c(C=Nc2cccc(F)c2)[nH]c2ccc(Br)c(Cl)c12	32%*
Cc1cccc(-c2noc(CN(C)C(=O)c3c(C)cc(C)n(C)c3=O)n2)c1	i
Cc1ccc(OCC(=O)Nc2cc(Cl)ccc2Cl)cc1C	i
CCCOc1ccc(/C=c2\sc3nc(=O)c(C)nn3c2=O)cc1	i
SMILES	ST2 IL33 inh
CCOc1ccccc1C1C(C(=O)OC2CCCCC2)=C(C)Nc2ncnn21 (stereo not given)	i
COc1ccccc1NC(=O)Cn1c(-c2nonc2N)nc2ccccc21	i
Cc1cccc(CNCC2(O)CCCN(Cc3ccc(C(C)C)cc3)C2=O)n1 (stereo not given)	i
Cc1ccc(-n2nc3c(c2NC(=O)c2ccc(C(C)(C)C)cc2)CS(=O)C3)cc1 (stereo not given)	i
Cc1ccccc1Cn1cc(C(=O)N(Cc2ccccc2)Cc2scnc2C)nn1	i
COc1ccc(CN(C)C(=O)[C@@H]2C[C@H](N)CN2C)c2ccccc12	i
CC(Nc1cc(N2CCN(S(=O)(=O)N(C)C)CC2)ccc1[N+](=O)[O-])c1ccccc1 (stereo not given)	30%*
CCN1C(=O)c2ccc(Br)cc2C1=O	i
CCOC(=O)C1CCN(C(=O)Cc2c(C(=O)O)[nH]c3ccc(Cl)cc23)CC1	i
COc1cc(Cn2cnc(-c3ccccc3)c2-c2nc[nH]c2C)ccc1O	i
COc1ccc(C=C2C(=O)OC3(CCCCC3)OC2=O)cc1O	i
CN(C)c1oc(-c2ccccc2)nc1S(=O)(=O)c1ccccc1	i
CC1C(=O)C(C)C(c2ccc(F)cc2)NC1c1ccc(F)cc1 (stereo not given)	i
COc1ccc(S(=O)(=O)NC[C@H]2O[C@@H](CO)[C@@H](O)[C@H]2N2CCN(c3ccccc3OC)CC2)cc1	i
COc1ccccc1N1CCN([C@@H]2[C@H](O)[C@H](CO)O[C@@H]2CNS(=O)(=O)c2ccc(C)cc2)CC1	73%*
CC1=C[C@@H](CNC(=O)c2cccnc2)[C@H](C(C)C)C[C@H]1CC(=O)NCc1ccc(C#N)cc1	i
CC(=O)NCC1CCN(Cc2cccc(-c3ccc(C)o3)c2)C1 (stereo not given)	i
COc1ccc2nc(NC3=NC(c4ccccc4)CC(=O)N3)nc(C)c2c1 (stereo not given)	i
Cc1nc(-c2ccc(C(N)=O)cc2)cs1	i
O=C1CSC(c2cccc(Cl)c2Cl)N1c1ccc(F)cc1 (stereo not given)	i
CC1=NN(c2nc(-c3ccc(C)cc3)cs2)C(=O)/C1=C\c1ccc(N(C)C)cc1	i
O=C(CSc1c2c(nc3ccccc13)CCC2)Nc1cnc2ccccc2c1	i
COc1ccccc1Nc1nc(-c2ccc(F)cc2)cs1	i
O=C(Nc1ccccn1)c1cccc(S(=O)(=O)N2CCCCC2)c1	i
CC1(C)C[C@@H]2C[C@@](C)(CN2C2CC(=O)N(c3ccc(F)cc3)C2=O)C1 (stereo not given in full)	i
SMILES	ST2 IL33 inh
CCNc1ncnc2sc3c(c12)CCCC3	i
Cc1ccc(C)c(-c2csc(Nc3ncccn3)n2)c1	i
O=C(NC1CCCC1)c1nn2c(c1Cl)NC(c1ccco1)CC2C(F)(F)F (stereo not given)	i
COc1ccc(NS(=O)(=O)c2ccc(NC(=O)Nc3ccc(Cl)cc3)cc2)cc1	i
[CH2-][N+](C)(C)COP(=O)(O)OP(=O)(O)OC[C@H]1O[C@@H](n2ccc(N)nc2=O)[C@H](O)[C@@H]1O	i
CCOc1ccccc1N(CC(=O)Nc1ccc(I)cc1)S(C)(=O)=O	i
c1ccc2c(CN3CCCCC3CCn3ccnc3)ccnc2c1 (stereo not given)	i
O=C(C1CCC(=O)N(C2CCCCCC2)C1)N1CC=C(c2ccccc2)CC1 (stereo not given)	i
Cn1c(=O)c2c(-c3ccccc3)n(N)cc2n(C)c1=O	i
CN(C)S(=O)(=O)c1cc([N+](=O)[O-])ccc1N1CCCCCC1	i
Cc1ccc2oc(=O)c(-c3nc4ccccc4s3)cc2c1	36%*
COc1cc(/C=C2\C=C(c3ccc(Cl)cc3)OC2=O)cc(Br)c1OC	i
CNCC1OCCc2ccccc21 (stereo not given)	i
CCCOc1ccc(C(=O)Nc2ccccc2[N+](=O)[O-])cc1	39%*
O=C(Nc1ccccc1F)c1ccc2nc(-c3ccco3)c(-c3ccco3)nc2c1	i
CCC1CCC(NCCN2CCOCC2)CC1 (stereo not given)	i
O=C1CCC(C(=O)N2CCCC(CO)(Cc3ccc(F)cc3)C2)=NN1 (stereo not given)	i
COc1ccccc1-c1cccc(C(=O)N2C[C@@H]3[C@H](C2)[C@H]2CC[C@@H]3O2)c1	i
N#Cc1ccc(NC(=O)C2CC(=O)N(c3ccc(Br)cc3)C2)cc1 (stereo not given)	i
N#Cc1nc(-c2ccc(F)cc2)oc1NCc1ccco1	i
CSc1nc2c(c(=O)[nH]1)C(c1ccc(F)cc1)C1=C(CC(C)(C)CC1=O)N2 (stereo not given)	i
Clc1ccccc1-n1ncnc1-c1ccc(Br)cc1	i
Cc1ccc(NC2=C(NCCO)C(=O)c3ccccc3C2=O)cc1	51%*
C=C(C)COc1ccc2cc(-c3nc4ccccc4s3)c(=O)oc2c1	i
COc1ccccc1CN1CCN(Cc2cc(OC)c(OC)c(OC)c2)CC1	i
O=C(CN1C(=O)/C(=C\c2cccc(Cl)c2)Sc2ccccc21)NCCN1CCCC1	i
CSc1ccc(-c2nc(SCC(=O)Nc3nccs3)c(-c3ccccc3)[nH]2)cc1	i
COc1ccc(OC)c(C2C(C(=O)OC3CCCCC3)=C(C)Nc3ncnn32)c1 (stereo not given)	i
